From PubChem BioAssay (NCI)
This is part of a sample that, as a whole, favours compounds with a hit. Of some 79,000 tested, about 15% had one in any assay. Values without a mark were called inactive. Activity calls are given as the source filed them. No stated cut-off is given here; in the data, active means growth inhibition above about 70%; inactive means the rest.

Test: NCI Yeast Anticancer Drug Screen. Data for the rad18 strain (AID 177)
Settings: S. cerevisiae rad18 mutant growth inhibition, stronger effect = higher value
Procedure: Growth inhibition of yeast strains with defined genetic alterations is measured as a screen for potential anti-cancer activity. Selected strains with alterations in DNA damage repair or cell cycle control were exposed to compounds and growth inhibition was measured relative to vehicle treated controls. The strain used in this assay is rad18

SMILES	growth inhibition (at 1.2 µM)	growth inhibition (at 3.7 µM)	growth inhibition (at 11.0 µM)	growth inhibition (at 33.0 µM)	growth inhibition (at 100.0 µM)
O=C1c2ccccc2-c2n[nH]c3cccc1c23	-49%	-32%	-1%	33%	50%
CC(C)/C(Cl)=N\OC(=O)Nc1ccc(F)cc1	-1%	0%	2%	5%	56%
c1ccc2c(c1)c1ncccc1c1nccnc21	-10%	-1%	-2%	-1%	13%
COC(=O)c1cc(-c2ccc(C)cc2)[nH]c(=O)c1C#N	-17%	-11%	-16%	-11%	-18%
CC[C@@]1(O)C(=O)OCc2c1cc1n(c2=O)Cc2cc3c(CN(C)C)c(O)ccc3nc2-1	28%	23%	28%	16%	9%
CC(C)c1ccccc1NC(=O)/C(Cl)=C(\Cl)C(=O)O	0%	0%	1%	8%	98% (active)
CC(C)[N+]([O-])(CCCNc1c2ccccc2nc2cccc([N+](=O)[O-])c12)C(C)C	96% (active)	96% (active)	96% (active)	97% (active)	97% (active)
CCCCN(CCCC)CCSc1ccc(Cl)cc1	-8%	-11%	-7%	2%	89% (active)
